# Screening results (PubChem BioAssay)
# HIF-2a inh: inhibitors of HIF-2a; inhibition, % at 18.8 µM; 0.72% of 360,000 active; 786-0 RCC cells HIF-2a reporter, luciferase luminescence, overnight; AID 624352;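 active = inhibition of the luminescence signal of 40% or more relative to plate controls, in a single-dose primary screen at 18.75 µM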
# PPC-1+TRAIL kill: compounds killing PPC-1 cancer cells with TRAIL present (potentiator screen, no TRAIL-free arm); 0.41% of 220,000 active; PPC-1 cells + TRAIL, ATPLite viability luminescence; cell killing (% activity), % at 4 µM or 5 µM;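 active = cell killing above 50% in the first pass at 4 µM, then a duplicate retest at 5 µM averaging 50% or more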;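 note: plate controls were cells with TRAIL plus DMSO for no effect and medium-only wells lacking cells for full effect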
# CF NFkB block: inhibitors of cystic fibrosis induced NF-kB | inhibition, % at 5 µM | 0.86% of 360,000 active | AID 588850 | KKLEB NF-kB-GFP reporter, PAF-induced, GFP fluorescence overnight;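 active = at least 50% inhibition at 5 µM, scaled per plate between neutral and stimulator controls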;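 note: PAF is a Pseudomonas aeruginosa culture filtrate used as stimulus; plate controls were PAF-stimulated DMSO wells for no effect and unstimulated DMSO wells for full effect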
# Peg3 promoter: reduces Peg3 promoter-driven luciferase expression in HeLa | HeLa PEG-Prom luciferase reporter, luminescence, overnight | inhibition, % at 20 µM | 1.7% of 360,000 active | AID 588405;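 active = inhibition of at least 50% at 20 µM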
# KKLEB tox: counter-screen for CF NF-kB inhibitors: cytotoxicity; activity change (cytotoxicity), % at 5 µM; AID 602141; KKLEB CF airway cells viability, ATPlite luminescence, overnight; hits give low values; cells stimulated with P. aeruginosa culture filtrate; 0.36% of 360,000 active;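 active = corrected activity change at or below -50% at 5 µM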
# C8 TRAIL sens: sensitizes caspase-8 expressing cells to TRAIL; NB7+C8 cells + TRAIL, ATPlite viability luminescence; AID 624354; 1% of 360,000 active; inhibition (viability loss, TRAIL sensitization), % at 10 µM;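 active = compounds causing at least 50% loss of cell viability in the single-dose screen, relative to plate controls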
# Numbers without * were called inactive; nt = no result shown. An excerpt weighted towards active compounds, which were near 3.1% of everything screened.
SMILES,HIF-2a inh,PPC-1+TRAIL kill,CF NFkB block,Peg3 promoter,KKLEB tox,C8 TRAIL sens
O=C(CN1CCN(C(=O)c2cc(C3CC3)nn2-c2ccccc2)CC1)Nc1ccc(F)cc1,19.7,nt,-0.8,18.0,-20.3,-0.1
Cc1c(C(=O)NCc2cccs2)sc(=O)n1Cc1ccc(S(C)(=O)=O)cc1,-2.8,nt,-12.7,-6.9,-5.4,-13.9
COc1cccc(CNC(=O)C2CCC(=O)N(C3CC3)C2)c1OC (configuration not stated),5.7,nt,11.1,-7.5,-0.4,16.0
O=C1N(c2ccccc2)C[C@@H]2C[C@@H](c3cc4ccccc4o3)N3CCC[C@@]123,-7.9,25.1,87.2*,104.6*,-65.7*,29.3
CCCn1nc(NC(=O)c2ccco2)c2cc3cc(C)ccc3nc21,-218.9,24.9,-2.9,-25.8,-17.6,3.5
C/C(=C\c1ccc(C(=O)O)cc1)c1ccc2c(c1)C(C)(C)CCC2(C)C,30.8,nt,91.0*,0.8,-9.0,-5.1
Fc1ccc(-c2csc(N3CCOCC3)n2)cc1,-232.2,-7.5,12.0,-206.8,-3.5,-5.9
CC(C)Cc1nnc(NC(=O)c2ccc3c(=O)n4c(nc3c2)CCC4)s1,-6.3,nt,10.6,-0.1,-10.4,3.9
Cc1ccc(-n2nc(C)c3c(C)c(CCC(=O)Nc4ccc(CN5CCCC5)cc4)c(C)nc32)cc1,-0.6,7.0,26.8,68.0*,-14.4,42.5
CCN1CCN(C2=C(NS(=O)(=O)c3ccc(C)cc3)C(=O)c3ccccc3C2=O)CC1,-40.5,nt,30.6,-28.6,6.0,52.0*
Cc1cc2nc(-c3ccc(SCC(=O)N4CCc5ccccc54)nc3)[nH]c2cc1C,-210.8,44.6,29.0,113.8*,-52.2*,81.2*
O=C(COC(=O)CCN1C(=O)/C(=C\C=C\c2ccccc2)SC1=S)Nc1ccc(Br)cc1,58.3*,24.6,-11.8,-6.0,2.3,-5.8
COc1ccc(/C=C/CN2CCC(C(=O)NC(c3ccc(F)cc3)c3ccc4ccccc4n3)CC2)cc1 (configuration not stated),-24.8,nt,10.0,102.0*,-17.8,22.7
Cc1ccc(C(=O)Nc2ccc3ccccc3c2)cc1,-120.7,nt,-26.5,3.4,-43.9,82.6*
COc1ccc(-c2cc(NC=O)c3ncc(-c4ccc(C(C)=O)cc4)n3c2)cn1,10.3,nt,24.3,56.8*,-32.3,13.5
Cc1ccc2nc(SCC(=O)N3CCCc4ccccc43)nc(=O)n2c1,20.8,nt,29.4,17.9,-7.9,26.5
O=C(CC(Nc1ccc(F)cc1)C(=O)O)c1ccccc1 (configuration not stated),-233.9,4.6,-7.1,-242.6,-9.5,59.8*
COc1ccccc1CNc1nc(Nc2ccc(C)cc2C)c2sccc2n1,-9.3,nt,-37.0,16.4,6.6,15.1
Cc1nc2cc(NC(=O)c3ccc(Br)s3)ccc2s1,-201.1,nt,-1.8,-276.0,-20.2,62.8*
O=C1c2ccccc2C(=O)N1CCc1ccccn1,-40.2,7.1,12.9,2.6,9.4,-8.2
C=CCc1cccc2cc(C(=O)Nc3ccc(F)cc3)c(=O)oc12,-137.4,-6.2,-18.7,-125.3,3.0,-1.3
COc1cc(NC(=O)c2ccccc2)c(OC)cc1NC(=O)CN1CCN(c2ccccn2)CC1,-14.6,27.8,5.2,15.1,3.8,6.8
O=c1[nH]c2cc(Cl)cc([N+](=O)[O-])c2c2ccc(Cl)cc12,18.1,nt,-54.2,16.7,-17.6,13.2
CCCCn1c(SCC(=O)c2c(N)n(C3CC3)c(=O)[nH]c2=O)nc2cc(S(N)(=O)=O)ccc21,0.5,nt,11.2,0.0,-11.4,2.0
COc1cccc(/C=C2\SC(=S)N(CCCC(=O)NC3=NCCS3)C2=O)c1,86.8*,nt,-14.4,29.1,-2.1,3.1
SMILES,HIF-2a inh,PPC-1+TRAIL kill,CF NFkB block,Peg3 promoter,KKLEB tox,C8 TRAIL sens
O=C(NOCc1ccccc1)c1ccc(Cl)cc1Cl,-50.1,nt,0.8,3.6,0.1,57.8*
CCCC(O)(c1ccc(Br)cc1)C(CN1CCOCC1)c1ccc(Cl)cc1 (configuration not stated),7.1,nt,17.9,57.7*,-10.8,9.3
O=S1(=O)N[C@@H](Cc2ccccc2)COc2cc(N3CCC[C@@H]3CO)ccc21,-0.9,nt,nt,nt,nt,-1.3
CCc1ccc2c(c1)NC(=O)C2(C)Cc1cccc(F)c1 (configuration not stated),9.2,nt,5.2,14.9,-3.6,-7.1
COc1ccc(CC(N)c2csc(NC(=O)Nc3ccccc3-c3ccccc3)n2)cc1 (configuration not stated),9.0,nt,14.8,92.0*,-15.0,39.2
CCCC(O)(c1ccccc1)C(CN1CCOCC1)c1ccccc1 (configuration not stated),9.9,nt,13.4,5.6,-1.7,-1.3
COc1ccccc1/C=C/C(=O)Nc1ccc2c(c1)OCCO2,-268.3,56.2*,7.6,-182.2,-34.5,75.4*
COCCNC(=O)c1noc2c1CCc1cc(OC)ccc1-2,-196.6,17.5,3.0,-230.4,6.1,18.9
COc1ccccc1C(=O)NNC(=O)c1cccc(F)c1,-65.7,9.9,-12.8,-87.7,1.9,21.4
CCOC(=O)c1[nH]c2cc3c(cc2c1NC(=O)CN1CCCC1)OCO3,12.4,12.5,10.7,5.5,-5.9,-11.9
CC(=O)c1ccc(OC(C)C(=O)NCC2(N3CCOCC3)CCCCC2)cc1 (configuration not stated),-2.9,nt,-13.6,-6.5,4.6,15.0
CC(C)c1ccccc1NC(=O)COC(=O)CCN1C(=O)/C(=C\C=C\c2ccccc2)SC1=S,81.6*,9.7,-15.0,-2.6,13.7,25.4
Cc1cccc(C)c1NC(=O)CNC(=O)c1cn(-c2ccccc2)nc1-c1ccccc1,-5.6,nt,-30.3,-4.5,8.9,7.8
Cn1cnc([N+](=O)[O-])c1S(=O)(=O)c1cccc(Cl)c1,35.5,8.2,35.6,111.5*,-54.2*,-0.1
CC(C)C[C@H](NC(=O)c1nc[nH]c1C(=O)N[C@@H](CC(C)C)C(=O)OC(C)(C)C)C(=O)OC(C)(C)C,20.5,5.9,28.4,33.2,-35.7,54.7*
CC(=O)c1c(C)[nH]c(C(=O)OCC(=O)c2ccc(C)s2)c1C,-211.7,nt,-2.0,-181.4,-10.7,18.5
CC1(C(=O)NCc2ccc3c(c2)OCO3)CCN1C(=O)CC1CCCC1 (configuration not stated),-1.6,nt,5.3,8.6,0.2,-12.0
COn1c(SCc2cccc(Cl)c2)nc2ccccc2c1=O,-25.8,10.8,6.7,-30.0,6.0,55.8*
O=C(COC(=O)Cc1ccsc1)Nc1cccc(F)c1,-2.8,nt,21.6,3.0,2.1,-12.3
O=C(Nc1ccc(S(=O)(=O)N2CCCC2)cc1)C1CC(=O)N(CCc2ccccc2)C1 (configuration not stated),13.7,nt,4.1,9.3,-7.9,-1.0
COC(=O)c1ccc(NC(=O)CCCN2C(=O)NC(C)(C)C2=O)cc1,8.9,nt,-8.1,-17.6,10.3,-4.8
CC(=O)OCC(=O)C1(O)CCC2C3CCC4=CC(=O)C=CC4(C)C3(F)C(O)CC21C (configuration not stated),17.3,nt,72.7*,-11.6,18.2,10.5
